Screening results deposited in PubChem by several laboratories.
Hits are enriched below; roughly 4% of the tested compounds scored in any of these assays.
Mdm2-MdmX inh: inhibitors of human Mdm2-MdmX association, primary screen, cell-based, luminescence, split luciferase, SaOS-2, uHTS; inhibition, % at 8 µM; Protein Mdm4 (Homo sapiens) + E3 ubiquitin-protein ligase Mdm2 (Homo sapiens), …; hit rate 3% among 330,000; SaOS-2 split-luciferase Mdm2/MdmX complementation;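 active means inhibition of at least 50% at 8 µM in the primary screen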
Target sequence (O15151 whole entry, looked up): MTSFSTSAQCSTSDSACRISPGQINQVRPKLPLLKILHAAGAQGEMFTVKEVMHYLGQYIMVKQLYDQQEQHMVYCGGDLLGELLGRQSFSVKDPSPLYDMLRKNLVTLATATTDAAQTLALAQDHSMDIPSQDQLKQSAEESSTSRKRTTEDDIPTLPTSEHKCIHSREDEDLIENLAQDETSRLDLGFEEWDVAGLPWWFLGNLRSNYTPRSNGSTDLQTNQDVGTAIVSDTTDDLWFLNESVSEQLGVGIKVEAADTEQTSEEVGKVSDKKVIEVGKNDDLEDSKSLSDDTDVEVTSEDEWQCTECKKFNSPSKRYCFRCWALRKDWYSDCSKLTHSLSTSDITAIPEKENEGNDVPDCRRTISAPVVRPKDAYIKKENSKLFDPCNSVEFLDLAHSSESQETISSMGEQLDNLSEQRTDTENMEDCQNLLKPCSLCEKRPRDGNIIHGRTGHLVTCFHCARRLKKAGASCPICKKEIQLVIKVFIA
Target sequence (Q00987 whole entry, looked up): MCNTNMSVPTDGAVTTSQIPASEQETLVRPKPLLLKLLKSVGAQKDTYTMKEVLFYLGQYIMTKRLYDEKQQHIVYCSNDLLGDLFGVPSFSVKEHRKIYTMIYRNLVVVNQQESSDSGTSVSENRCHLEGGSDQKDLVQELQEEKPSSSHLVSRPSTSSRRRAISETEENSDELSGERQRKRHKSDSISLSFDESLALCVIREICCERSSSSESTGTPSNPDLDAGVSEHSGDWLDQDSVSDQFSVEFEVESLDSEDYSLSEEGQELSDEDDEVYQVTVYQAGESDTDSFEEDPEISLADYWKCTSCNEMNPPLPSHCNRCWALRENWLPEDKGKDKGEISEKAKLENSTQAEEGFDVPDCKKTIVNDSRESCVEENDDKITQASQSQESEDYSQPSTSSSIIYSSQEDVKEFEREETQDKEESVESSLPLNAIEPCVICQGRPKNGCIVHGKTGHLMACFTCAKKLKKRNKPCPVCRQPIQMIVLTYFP
Gli-Sufu block: Gli-Sufu pathway antagonists, primary screen, luciferase luminescence, Sufu-KO-LIGHT cells, uHTS | hit rate 0.74% among 340,000 | AID 588413, 2011 | inhibition, % at 5 µM | Sufu-KO-LIGHT fibroblasts, Gli luciferase reporter luminescence;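 active means inhibition above about 55%, limit read from the data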;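 further: 0% = DMSO-treated cells and 100% = wells with medium but no cells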
CSC inhib: cancer stem cell viability inhibitors, primary screen, luminescence. inhibition, % at 7.5 µM. cancer stem cell-like cells viability. hit rate 1.1% among 300,000. AID 2717, 2010; in the data active means inhibition above about 75%; inconclusive means no clear call, values can overlap the other calls; tested in HMLE shEcad cells
Beta apoptosis: inhibitors of cytokine-induced beta cell apoptosis, primary screen, luminescence | INS-1E cytokine-induced death, ATP luminescence, 48 h; percent of positive-control rescue, neutral wells zero | protection from apoptosis, % (concentration not given with the values) | hit rate 0.8% among 300,000;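 active means Every replicate reaches about 75%, or at least half do and their mean reaches it too, limit read from the data; inconclusive means At least half of replicates reach the limit but their mean does not; inactive means Under half of replicates reach the limit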;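 further: 0% = cytokine-treated negative control wells and 100% = positive control rescue; higher means more ATP so stronger rescue from cytokine killing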
PAX8 inh HTS: inhibitors of PAX8-driven TPO luciferase reporter, primary screen, RMG-I cells, single concentration. SteadyGlo, 24 h. hit rate 1.2% among 360,000. inhibition, % at 12.6 µM. AID 652154, 2013;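 active means mean replicate inhibition at least 60% with every replicate also reaching 60%; inconclusive means only one of the two criteria is met; inactive means mean below 60% and not all replicates reaching 60%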;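 further: luciferase light reporting Pax8 driven TPO promoter activity; plate controls were median of neutral control wells for no effect and mitoxantrone controls for full effect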
Shn3 3UTR inh: reduction of Shn3 3'UTR firefly luciferase signal, primary screen, Schnurri-3 inhibitor project, cell-based, Clone20 osteoblasts, set 2; Clone20 osteoblast Shn3 3'UTR firefly luciferase, 24 h; inhibition, % at 12.5 µM; hit rate 0.52% among 360,000;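 active means mean inhibition of at least 75% with every replicate also reaching 75%; inconclusive means mean inhibition at least 75% but some replicate below; inactive means mean inhibition below 75%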;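 further: 0% = median of neutral control wells and 100% = pilot-screen positive control compound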
Mdm2 MdmX conf: Mdm2-MdmX complex disruptors, retested hits, confirmation, luminescence, single concentration. shares compounds with Mdm2-MdmX inh. Mdm2-MdmX binding, luminescent assay. inhibition, % at 8 µM. hit rate 55% among 10,000; in the data active means inhibition above about 40%
FLuc counter: full-length luciferase signal inhibition, confirmation, counter-screen for Mdm2/MdmX interaction inhibitor project, cell-based, single concentration, SaOS-2; shares compounds with Mdm2-MdmX inh; SaOS-2 full-length luciferase counterscreen, luminescence; inhibition, % at 8 µM; hit rate 77% among 6,200; AID 504607, 2011;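 active means mean inhibition at 8 µM reaching about 37%, which flags the compound as non-specific, limit read from the data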;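 further: p53-null SaOS-2 cells with luciferase driven by a doxycycline-inducible promoter; compound on cells about two nights before reading with doxycycline added after day one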
Starred values were filed as active, the others as inactive; ? = inconclusive; . = not tested or not shown.

SMILES | Mdm2-MdmX inh | Gli-Sufu block | CSC inhib | Beta apoptosis | PAX8 inh HTS | Shn3 3UTR inh | Mdm2 MdmX conf | FLuc counter
O=C(CCCCCn1c(=S)[nH]c2ccc(N3CCOCC3)cc2c1=O)NCCc1ccccc1 | 51* | 34 | 39 | -3 | 0 | -1 | -10 | .
COCCNC(=O)C[C@@H]1CC[C@H](NS(=O)(=O)c2ccc(C)cc2)[C@@H](CO)O1 | . | . | . | . | -2 | . | . | .
CCOc1ccc2nc(NC(=O)CC3Oc4ccccc4NC3=O)sc2c1 (stereo not drawn) | 62* | 3 | -2 | 9 | -22 | 12 | 34 | 63*
COc1ccc(/C=N/NC(=O)c2csc(-n3nc(C)cc3C(F)(F)F)n2)cc1 | 50* | -8 | 54 | 1 | . | -19 | 48* | 70*
COc1ccc(-c2sc3cc(OC)ccc3c2-c2ccc(OCCN3CCCCC3)cc2)cc1 | . | . | . | . | 41 | . | . | .
NC1=NC(=Nc2ccccc2)c2ccccc21 | 25 | 2 | 6 | -3 | 12 | -6 | . | .
Fc1ccc(C2c3[nH]c4ccccc4c3CCN2Cc2cccn2-c2ncccn2)cc1 (stereo not drawn) | 78* | 16 | -8 | 4 | ? | 13 | 62* | 61*
Cc1ccc(C(=O)c2cc([N+](=O)[O-])ccc2N2CCOCC2)c(C)c1 | 67* | 47 | 57 | 24 | . | 33 | 58* | 97*
O=C(Sc1cccc2cccnc12)c1ccc(F)cc1 | 93* | . | . | . | 106* | . | 95* | 15
Oc1ccc(C[C@@H](CN2CCC[C@@H]2CN2C(=S)NC[C@@H]2Cc2ccccc2)N2C[C@H](Cc3ccccc3)N(CCc3ccccc3)C2=S)cc1 | . | . | . | . | 20 | 4 | . | .
COc1ccc(NC(=O)N(C)C[C@H]2Oc3ccc(NC(=O)Nc4c(C)noc4C)cc3C(=O)N([C@@H](C)CO)C[C@@H]2C)cc1 | . | . | . | . | -27 | . | . | .
COc1cccc(/C=C/c2ccc3cccc(O)c3n2)c1 | 62* | -27 | 41 | 50 | 14 | 30 | -143 | .
Cc1cccc(NC(=O)c2nc[nH]c2C(=O)NCCN(CCNC(=O)c2[nH]cnc2C(=O)Nc2cccc(C)c2)CCNC(=O)c2[nH]cnc2C(=O)Nc2cccc(C)c2)c1 | 86* | 3 | 28 | -6 | 8 | -23 | 51* | 39*
CC=Cc1ccc2n(c1=O)C[C@@H]1[C@@H](CO)[C@H](C(=O)N(C)C)N(CC3CCCCC3)[C@H]21 (mixture of isomers) | . | . | . | . | 2 | . | . | .
CN(C)C(=O)c1cccc(-c2ccc([C@H]3[C@H]4CN(C(=O)C5CCCC5)CC(=O)N4[C@H]3CO)cc2)c1 | . | . | . | . | -1 | . | . | .
Cc1n[nH]c(=S)n1/N=C/c1ccccc1OCc1ccc(Cl)cc1Cl | 53* | -10 | -6 | 8 | . | 1 | 11 | .
COc1ccc(S(=O)(=O)Nc2ccc3c(c2)C(=O)N([C@H](C)CO)C[C@@H](C)[C@H](CN(C)C(=O)NC(C)C)OCCCC[C@@H](C)O3)cc1 | . | . | . | . | -3 | . | . | .
CCn1c(=O)cc(SCC(=O)N2CCN(c3ccccc3OC)CC2)c2ccccc21 | 62* | 24 | . | -11 | . | -2 | 37 | .
Nc1c(C(=O)Nc2ccc(S(=O)(=O)N3CCCC3)cc2)sc2nc3ccc(OC(F)(F)F)cc3cc12 | 90* | 8 | 32 | 98* | 42 | 61 | -12 | .
CNC[C@@H]1Oc2ccc(NC(=O)CCC(F)(F)F)cc2CC(=O)N([C@H](C)CO)C[C@H]1C | . | . | . | . | 37 | . | . | .
O=C(N/N=C/c1c(O)ccc2ccccc12)c1ccc[n+](CCO)c1 | 0 | 4 | 31 | 11 | 9 | 13 | . | .
C[C@@H]1CN([C@H](C)CO)C(=O)c2cc(NS(=O)(=O)c3cn(C)cn3)ccc2O[C@@H](C)CCCCO[C@@H]1CN(C)S(=O)(=O)c1ccc(F)cc1 | . | . | . | . | -28 | . | . | .
COc1ccc(C(=O)/C=C/c2ccc(O)cc2)c(O)c1C/C=C(\C)CCC=C(C)C | 68* | 6 | . | . | . | 47 | -4 | .
O=C(c1cc([N+](=O)[O-])ccc1N1CCOCC1)N1CCN(c2ccccc2)CC1 | 58* | . | . | 53 | 91* | 3 | 77* | 95*
COc1ccc(OC)c(NC(=O)CSc2nnnn2-c2ccc3c(c2)OCO3)c1 | 58* | -2 | -5 | -10 | . | -11 | 30 | .
SMILES | Mdm2-MdmX inh | Gli-Sufu block | CSC inhib | Beta apoptosis | PAX8 inh HTS | Shn3 3UTR inh | Mdm2 MdmX conf | FLuc counter
Cc1cccc(NC(=O)CNC(=O)Cn2ncc(Cl)c(Cl)c2=O)c1C | 100* | 10 | -8 | -4 | . | 46 | 56* | 52*
COc1cccc(-c2nc3c(c(SCC(=O)N4CCOCC4)n2)Cc2c(CO)cnc(C)c2O3)c1 | 65* | -5 | -2 | 5 | . | 4 | 31 | 71*
Cc1ccc(-n2c(C)c([N+](=O)[O-])c3ccc(O)cc32)cc1 | 50 | . | -6 | -12 | 1 | . | 65* | 10
CCn1c(SCC(=O)N2CCN(c3ccccc3)CC2)nc2c([nH]c3ccccc32)c1=O | 58* | 19 | 14 | 19 | 31 | 10 | 28 | 86*
COc1ccc(C(=O)NNC(=O)c2cc3ccccc3cc2O)cc1 | 50* | 2 | 24 | 1 | 16 | -1 | 39 | .
COc1cc(C(=O)O/N=C(\N)c2ccc([N+](=O)[O-])cc2)cc(OC)c1OC | 75* | -1 | -3 | 11 | 6 | -9 | 36 | 95*
O=c1cc[nH]c2ccc(Cl)cc12 | 7 | 0 | -10 | 2 | -7 | -92 | . | .
CO[C@@H]1CN(C)C(=O)c2cc(NS(=O)(=O)c3cn(C)cn3)ccc2OC[C@H](C)N(C)C[C@H]1C | . | . | . | . | 9 | . | . | .
Cc1cccc(CN2CCC(CNC(=O)CSc3cc(=O)n(C)c4cc(Cl)ccc34)CC2)c1 | 65* | 5 | -14 | -7 | -5 | 3 | 42* | 67*
CCOC(=O)c1c(C)nc2sc(C(=O)Nc3ccccc3)c(N)c2c1-c1ccc(OC)cc1 | 59* | 6 | -9 | 36 | . | 24 | 35 | .
Cc1ccc(S(=O)(=O)Nc2ccc3c(c2)CC(=O)N([C@H](C)CO)C[C@@H](C)[C@H](CN(C)Cc2ccc(C(=O)O)cc2)O3)cc1 | . | . | . | . | 11 | . | . | .
COc1ccc(NC(=O)N[C@H]2CC[C@@H](CCn3cc(-c4ccc(OC)cc4)nn3)O[C@@H]2CO)cc1 | . | . | . | . | 3 | . | . | .
O=c1[nH]c(/C(Cl)=C/c2c(F)cccc2Cl)nc2cc(Cl)ccc12 | 9 | 7 | -12 | -13 | 28 | -8 | . | .
CCCC#Cc1cnc2c(c1)C(=O)N([C@H](C)CO)C[C@H](C)[C@@H](CN(C)Cc1ccncc1)O2 | . | . | . | . | -15 | . | . | .
